The source of these data is PubChem BioAssay AID624151 (Broad Institute, 2012).

In all, about 28,000 compounds went through this assay and about 410 (1.5%) were called active. Only a selection was taken, and actives are over-represented in it overall. Values without a mark were called inactive. No stated cut-off is given here; in the data, active means activation above about 52%; inconclusive means no clear call, values can overlap the other calls; inactive means below that.

This assay can be described thus: mutant p53 pathway re-activators, primary screen, cell-based, SW480, luciferase, single point, HTS (AID 624151). The following applies: SW480 PUMA-promoter luciferase, p53 mutant reactivation; at 9.98 µM; active compounds read high.
Turning to `O=C(NCc1ccco1)C1CCCN(S(=O)(=O)c2ccccc2)C1` (stereo unspecified), the activation is -15.8%.
Regarding `CC(=O)c1cccc(NC(=O)C(C)N(c2ccc(C)cc2)S(C)(=O)=O)c1` (stereo unspecified), the activation is 0.89%.
As for `C[C@@H]1CCCCO[C@H](CN(C)S(C)(=O)=O)[C@@H](C)CN([C@H](C)CO)C(=O)c2cc(NS(=O)(=O)c3ccc(Cl)cc3)ccc2O1`, the activation is 2.27%.
The figure for `CCOc1ccc(Cl)cc1S(=O)(=O)NC1CC(C)(C)NC(C)(C)C1` is 2.34%.
With `Cc1csc2nc(SCC(=O)Nc3ccc([N+](=O)[O-])cc3)[nH]c(=O)c12` the figure was 15.6%.
The figure for `COc1ccc2c(c1)C(=O)CC(c1ccccc1)O2` (stereo unspecified) is 60.3% (active); for `C[C@@H]1CN([C@H](C)CO)C(=O)c2c(c3ccccc3n2C)-c2ccccc2CO[C@H]1CN(C)S(=O)(=O)c1ccccc1F` it is 1.72%; for `COc1cccc(C#Cc2cnc3c(c2)C(=O)N([C@@H](C)CO)C[C@H](C)[C@@H](CN(C)C(=O)C2CCC2)O3)c1` it is 9.52%.
Consider `COc1ccc(C(=O)CSc2nnc(-c3cccc(C)c3)n2-c2ccccc2)cc1`, for which the activation was -17.1%.
With `O=C(CS(=O)(=O)c1ccccc1)Nc1ccccc1O` the figure was 7.6%.
Take `CCCNC(=O)N(C)C[C@@H]1Oc2ncc(-c3ccccc3F)cc2C(=O)N([C@@H](C)CO)C[C@H]1C`: the activation was 16.1%.
The figure for `CCCC#Cc1cnc2c(c1)C(=O)N([C@H](C)CO)C[C@@H](C)[C@@H](CN(C)C(=O)Nc1ccccc1OC)O2` is -6.47%.
With `COc1ccccc1CC(=O)Nc1ccc(-c2nnc(-c3ccc(C)cc3)o2)cc1` the figure was -31.3%; with `N#Cc1c(NC(=O)CCn2cnc3ccccc3c2=O)sc2c1CCCC2`, 4.75%; with `COc1ccc(C(=O)Nc2cc(C)ccc2NC(=O)COc2ccccc2)cc1`, 28%.
The figure for `CCc1ccccc1NC(=O)COc1cc(O)c2c(=O)cc(-c3ccccc3)oc2c1` is -9.5%.
`CCOc1ccc(NC(=O)Cn2c(=O)n(-c3ccc(Cl)cc3)c(=O)c3c4c(sc32)CCC4)cc1`: the activation is -5.81%.
With `COc1c(O)cc2oc(-c3ccc(O)c(O)c3)cc(=O)c2c1O` the figure was 89.5% (active); with `CN(C)CCNc1oc(COc2ccc(F)cc2)nc1C#N`, -4.45%.
As for `Cc1cc(C)c2oc(-c3ccc(C)c(NC(=O)COc4ccccc4C)c3)nc2c1`, the activation was -4.75%.
With `C[C@H]1CN([C@@H](C)CO)C(=O)c2cc(-c3cccc(C(=O)N(C)C)c3)cnc2O[C@H]1CN(C)S(=O)(=O)c1ccccc1` the figure was 10.1%.
The figure for `COc1ccc(Cl)cc1NC(=O)CSc1nnc(-c2ccc(Cl)c(Cl)c2)n1C` is 1.7%.
With `C[C@@H]1CCCCO[C@@H](CN(C)S(=O)(=O)c2cn(C)cn2)[C@@H](C)CN([C@@H](C)CO)C(=O)c2cc(NC(=O)NC3CCCCC3)ccc2O1` the figure was 16%; with `COc1ccccc1-n1c(N)cc(=O)nc1SCC(=O)Nc1ccc(Br)cc1`, 3.88%; with `Cn1nc(CC(=O)Nc2ccc3c(c2)oc2ccccc23)c2ccccc2c1=O`, -34.2%.
As for `Cc1ccc(-c2nc3cc(NC(=O)COc4ccc([N+](=O)[O-])cc4)ccc3o2)cc1C`, the activation is 21.6%.
With `Cc1cccc(NC(=O)CSc2nnc3c4ccccc4nc(-c4ccccc4)n23)c1` the figure was 13.8%; with `COc1cc(Cl)c(C)cc1NC(=O)CN(C)S(=O)(=O)c1ccc2ccccc2c1`, 14.5%; with `COc1cc(NC(=S)NCCN2CCOCC2)c(OC)cc1Cl`, -5.79%.
On to `O=C(C[C@H]1C[C@@H]2c3cc(NS(=O)(=O)c4ccc(F)cc4)ccc3O[C@@H]2[C@@H](CO)O1)NCc1cccc(F)c1`, for which the activation was -7.78%.
For the compound `Cc1ccc2oc(C(=O)Nc3nnc(SCc4ccccc4)s3)c(C)c2c1`, the activation is 17.4%.
The figure for `C[C@@H]1CN([C@@H](C)CO)C(=O)c2cc(/C=C/c3ccccc3)cnc2O[C@H]1CN(C)C(=O)Nc1ccc(C(F)(F)F)cc1` is -18.8%; for `Nc1nnc(SCC(=O)Nc2ccc(F)c(Cl)c2)s1` it is -1.2%.
With `COc1cc(NC(=O)COc2ccc(Br)cc2)ccc1NC(=O)c1ccccc1Cl` the figure was 20.3%; with `CCCNC(=O)N(C)C[C@@H]1Oc2ncc(-c3cccc(C#N)c3)cc2C(=O)N([C@@H](C)CO)C[C@H]1C`, 0.271%; with `O=C(NCc1ccccn1)C(=O)Nc1cccc(Cl)c1Cl`, 63.9% (active).
As to `Cc1ccc(NC(=O)CCCN2C(=O)c3ccccc3C2=O)cc1`, the activation is 11.8%.
In the case of `C[C@@H]1CN([C@@H](C)CO)S(=O)(=O)c2ccc(/C=C/c3ccccc3)cc2O[C@@H]1CN(C)C(=O)Nc1cc(F)ccc1F`, the activation was -25.7%.
With `CC(C)C#Cc1ccc2c(c1)O[C@@H](CN(C)Cc1ccncc1)[C@@H](C)CN([C@@H](C)CO)S2(=O)=O` the figure was -4.79%.
The figure for `CC(=O)OC[C@H]1O[C@@H](Oc2c(-c3ccc(O)c(O)c3)oc3cc(O)cc(O)c3c2=O)[C@H](O)[C@@H](O)[C@@H]1O` is 7.83%; for `COc1ccc(OC(C)C(=O)Nc2cccnc2)cc1` (stereo unspecified) it is -3.84%.
With `C[C@H](CO)N1C[C@H](C)[C@H](CN(C)C(=O)c2cnccn2)Oc2cc(C3=CCCC3)ccc2S1(=O)=O` the figure was 3.46%.
`O=C(COc1ccc([N+](=O)[O-])cc1)Nc1ccc2oc(-c3cccc(F)c3)nc2c1`: the activation is 43.6%.
The figure for `CCn1c2ccccc2c2cc(NS(=O)(=O)c3ccccc3[N+](=O)[O-])ccc21` is -0.615%.
The figure for `O=C(CSc1nnc(-c2ccc(Br)cc2)o1)Nc1ccc2ccccc2c1` is -20.7%.
Turning to `COc1ccccc1NC(=O)CSc1n[nH]c(C)n1`, the activation is -9.46%.
The figure for `O=C(CSc1nnc(-c2ccco2)n1-c1ccccc1)Nc1ccc(F)cc1` is 7.08%; for `COc1ccc(OC)c2c1CC(C)(C)N=C2SC` it is -18.5%.
With `CC(=O)N1C(=S)NC(=O)/C1=C/c1c(Cl)cccc1Cl`, the activation was -5.19%.
The figure for `Cc1sc2ncnc(SCC(=O)Nc3ccccc3)c2c1-c1ccccc1` is -11.3%.
The figure for `COc1ccc(NC(=O)C(C)N2c3cccc4cccc(c34)S2(=O)=O)c(OC)c1` (stereo unspecified) is -6.27%; for `Cc1ccccc1-c1ccc2c(c1)O[C@@H](CN(C)C(=O)Nc1ccc(F)cc1)[C@H](C)CN([C@@H](C)CO)S2(=O)=O` it is -36.4%; for `CCn1c(SCC(=O)Nc2ccc3c(c2)OCCO3)nnc1-c1ccncc1` it is -4.36%.
The figure for `Cc1ccc(C(=O)O)cc1S(=O)(=O)NCCCO` is -7.19%.
For `C/C=C/c1cnc2c(c1)C(=O)N([C@@H](C)CO)C[C@H](C)[C@@H](CN(C)C(=O)C1CC1)O2`, the activation is -5.73%.
With `COc1cc(NC(=O)COc2ccccc2Br)c(OC)cc1Cl` the figure was 132% (active).
